SMILES strings stand for the structures.

For one assay, the system named is T1, MINK.
T1 construct: gene MINK1

Another assay concerns T2, MST1.
T2 construct: gene STK4

A further assay has as its system T3, PCTK1.
T3 construct: gene CDK16

The next assay has as its system T4, PCTK2.
T4 construct: gene CDK17

In a further assay the test system is T5, PCTK3.
T5 construct: gene CDK18
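Further: kd values determined as follow-up on hits from a single-replicate KINOMEscan panel screen.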

As for `O=c1cc(N2CCOCC2)nc2n(Cc3cccc(Cl)c3Cl)c3ccccc3n12` [GSK2299009], the Kd (commonly the equilibrium constant for the complex coming apart) with MELK is > 10000 nM.

In turn, `NS(=O)(=O)c1cccc(N/C=C2\C(=O)Nc3ccc(S(=O)(=O)Cc4c(Cl)cccc4Cl)cc32)c1` [GSK398099] yielded a Kd in the assay with MINK of 790 nM.

On to `CNC(=O)c1ccc(C)c(-n2c(C)cc(OCc3ccc(F)cc3F)c(Br)c2=O)c1`, for which the Kd in the assay with MKNK2 was > 10000 nM.

`CC(C)c1cc(-c2ccc3c(N)n[nH]c3c2)nc(N)n1` [GSK2250882] showed a dissociation constant Kd in the assay with MKNK2 of 160 nM.

On to `COc1cccc(C2=C(Nc3cc(Cl)c(O)c(Cl)c3)C(=O)NC2=O)c1` [SB-390767], for which the Kd in the assay on MST1 is 1800 nM; with NEK2, > 10000 nM; in the assay with PAK3 it was > 10000 nM.

In the case of `Nc1nccc(-c2c(-c3ccc(F)cc3)ncn2C2CCN(Cc3ccccc3)CC2)n1` [SB-219980], binding with NLK was characterised by a dissociation constant (Kd) of 140 nM.

In the case of `COc1ccc(Nc2nccc(N3CCC(NC(=O)C(C)c4ccc(Cl)cc4)CC3)n2)cc1` (centres unmarked) [GSK1379812], the Kd in the assay with PCTK1 was > 10000 nM.

`O=C(Nc1n[nH]c2nc(-c3ccco3)c(Br)cc12)C1CCN(Cc2ccccc2)C1.O=C(O)[C@H](O)[C@@H](O)C(=O)O` (centres unmarked) [SB-742034]: the Kd with PCTK1 came to 150 nM; in the assay on PCTK2, 240 nM.

For `CC(=O)c1c(C)c2cnc(Nc3ccn(C)n3)nc2n(C2CCCC2)c1=O`, in the assay with PCTK3, the Kd was > 10000 nM.

Consider `Cn1cnc2c(N)ncnc21` [SKF-97623], for which the Kd with PDGFRA is > 10000 nM.

`Cc1cnc(N)c(/C=C/c2cncc(C(=O)NCCc3ccc(Cl)cc3Cl)c2)c1.Cl` [GSK190937] yielded a Kd in the assay on PDGFRA of 39 nM.

As to `CNc1nc(-c2ccc3c(N)n[nH]c3c2)cc(N2C[C@@H](C(=O)Nc3ccccc3)CC[C@H]2C)n1` [GSK2298859], the affinity in the assay with PDPK1, expressed as Kd, was 1.7 nM.

For the compound `CC[C@@H]1CO[C@H](C(=O)Nc2ccccc2)CN1c1cc(-c2ccc3c(N)n[nH]c3c2)nc(NC)n1` [GSK2376236], the Kd with PDPK1 was 1.7 nM.

Turning to `Cc1nccc(-c2c(-c3ccc(F)cc3)ncn2CCCN2CCOCC2)n1.Cl` [SB-282975], the Kd with PHKG2 is > 10000 nM.

These data come from publication PMC5540273 (PLoS ONE, 2017).
